Where “and” joins values, the source holds several entries; their conditions need not be identical. Equal values may be shown once. The whole screen tested about 5,700 compounds, of which about 85 (1%) were called active. Cut-off read from the data, not from the text of the source: active = p53-positive nuclei above about 36% (passing the limit was not always enough); inactive = the rest. This excerpt belongs to a sample that is enriched for actives. Where a structure was tested more than once in an assay, its records may differ in their call.
Experiments:
[1] = p53 stabilisation in HPV-positive human cells, imaging, p53-positive nuclei imaging, 24 h, 48 h (AID 1508601); details: 24/48 h
[2] = target: Cellular tumor antigen p53 (Homo sapiens) (UniProt P04637); assay: as above; details: 24/48 h, stronger effect = higher value
[3] = measured here: cell number at 24 h, Library stock concentration: 10 mM
[4] = measured here: cell number at 48 h, Library stock concentration: 10 mM
[5] = Library stock concentration: 10 mM
[6] = measured here: p53 positive nuclei at 24 h, Library stock concentration: 10 mM
[7] = measured here: cell number at 24 h, Library stock concentration: 3.33 mM
[8] = measured here: cell number at 48 h, Library stock concentration: 3.33 mM
[9] = Library stock concentration: 3.33 mM
[10] = measured here: p53 positive nuclei at 24 h, Library stock concentration: 3.33 mM
[11] = measured here: cell number at 24 h, concentration not given here
[12] = measured here: cell number at 48 h, concentration not given here
[13] = measured here: p53 positive nuclei at 24 h, concentration not given here

Chain of Cellular tumor antigen p53 (Homo sapiens) (P04637 whole entry, looked up): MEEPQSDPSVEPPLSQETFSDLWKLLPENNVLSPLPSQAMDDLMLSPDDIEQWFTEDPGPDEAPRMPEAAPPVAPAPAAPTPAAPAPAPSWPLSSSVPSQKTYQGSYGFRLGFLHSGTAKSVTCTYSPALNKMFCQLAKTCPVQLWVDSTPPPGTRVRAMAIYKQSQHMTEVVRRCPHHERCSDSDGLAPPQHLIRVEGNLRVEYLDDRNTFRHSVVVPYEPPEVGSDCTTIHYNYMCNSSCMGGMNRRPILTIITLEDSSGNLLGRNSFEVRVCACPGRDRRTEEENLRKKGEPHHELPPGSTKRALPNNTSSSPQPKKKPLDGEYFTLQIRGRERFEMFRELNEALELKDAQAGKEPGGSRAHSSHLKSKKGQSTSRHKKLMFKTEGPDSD

## CCN1CCN(Cc2ccc(NC(=O)c3ccc(C)c(Oc4ccnc5[nH]ccc45)c3)cc2C(F)(F)F)CC1
[1]; measured here: cell number at 24 h, Library stock concentration: 80 uM
  nuclei count, normalised: 106%
[1]; measured here: cell number at 24 h, Library stock concentration: 400 uM
  nuclei count, normalised: 105%
[1]; measured here: cell number at 24 h, Library stock concentration: 2 mM
  nuclei count, normalised: 97.9%
[1]; [3]
  nuclei count, normalised: 101%
[1]; measured here: cell number at 48 h, Library stock concentration: 80 uM
  nuclei count, normalised: 116%
[1]; measured here: cell number at 48 h, Library stock concentration: 400 uM
  nuclei count, normalised: 108%
[1]; measured here: cell number at 48 h, Library stock concentration: 2 mM
  nuclei count, normalised: 111%
[1]; [4]
  nuclei count, normalised: 112%
[2]; Library stock concentration: 80 uM
  p53-positive nuclei, normalised: -0.0678% (inactive)
[2]; Library stock concentration: 400 uM
  p53-positive nuclei, normalised: 0.0485% (inactive)
[2]; Library stock concentration: 2 mM
  p53-positive nuclei, normalised: -0.223% (inactive)
[2]; [5]
  p53-positive nuclei, normalised: -0.127% (inactive)
[2]; measured here: p53 positive nuclei at 24 h, Library stock concentration: 80 uM
  p53-positive nuclei, normalised: -0.156%
[2]; measured here: p53 positive nuclei at 24 h, Library stock concentration: 400 uM
  p53-positive nuclei, normalised: -0.0165%
[2]; measured here: p53 positive nuclei at 24 h, Library stock concentration: 2 mM
  p53-positive nuclei, normalised: -0.102%
[2]; [6]
  p53-positive nuclei, normalised: -0.00926%

## COc1cccc2c1C(=O)c1c(O)c3c(c(O)c1C2=O)C[C@@](O)(C(=O)CO)C[C@@H]3OC1CC(N)C(OC2CCCCO2)C(C)O1 (stereo not given in full)
[1]; [7]
  nuclei count, normalised: 43.4%
[1]; [8]
  nuclei count, normalised: 38.3%
[2]; [9]
  p53-positive nuclei, normalised: 16.4% (inactive)
[2]; [10]
  p53-positive nuclei, normalised: 10.3%

## COc1cccc2c1C(=O)c1c(O)c3c(c(O)c1C2=O)C[C@@](O)(C(=O)CO)CC3O[C@H]1CC(N)C(O)C(C)O1 (stereo not given in full)
[1]; [7]
  nuclei count, normalised: 45.5% and 23.6%
[1]; [8]
  nuclei count, normalised: 36.1% and 17%
[2]; [9]
  p53-positive nuclei, normalised: 21.6% (inactive) and 89.4% (active)
[2]; [10]
  p53-positive nuclei, normalised: 2.1% and 92.1%

## C=C1C[C@H](O)[C@H](C/C=C\CCCC(=O)O)[C@H]1/C=C/C(=O)CCCCC
[1]; [11]
  nuclei count, normalised: 111%
[1]; [12]
  nuclei count, normalised: 105%
[2]; concentration not given here
  p53-positive nuclei, normalised: 0.125% (inactive)
[2]; [13]
  p53-positive nuclei, normalised: -0.0213%

## Nc1ccn(C2OC(CO)C(O)C2F)c(=O)n1 (stereo not given)
[1]; measured here: cell number at 24 h, Library stock concentration: 500 nM
  nuclei count, normalised: 115%
[1]; measured here: cell number at 24 h, Library stock concentration: 1.5 uM
  nuclei count, normalised: 111%
[1]; measured here: cell number at 24 h, Library stock concentration: 4.6 uM
  nuclei count, normalised: 77%
[1]; measured here: cell number at 24 h, Library stock concentration: 13.7 uM
  nuclei count, normalised: 64.6%
[1]; measured here: cell number at 24 h, Library stock concentration: 41 uM
  nuclei count, normalised: 64.5%
[1]; measured here: cell number at 24 h, Library stock concentration: 123 uM
  nuclei count, normalised: 60.1%
[1]; measured here: cell number at 24 h, Library stock concentration: 370 uM
  nuclei count, normalised: 55.2%
[1]; measured here: cell number at 24 h, Library stock concentration: 1.111 mM
  nuclei count, normalised: 59.3%
[1]; measured here: cell number at 24 h, Library stock concentration: 3.333 mM
  nuclei count, normalised: 55.3%
[1]; [3]
  nuclei count, normalised: 51.2%
[1]; measured here: cell number at 48 h, Library stock concentration: 500 nM
  nuclei count, normalised: 115%
[1]; measured here: cell number at 48 h, Library stock concentration: 1.5 uM
  nuclei count, normalised: 107%
[1]; measured here: cell number at 48 h, Library stock concentration: 4.6 uM
  nuclei count, normalised: 62%
[1]; measured here: cell number at 48 h, Library stock concentration: 13.7 uM
  nuclei count, normalised: 51.1%
[1]; measured here: cell number at 48 h, Library stock concentration: 41 uM
  nuclei count, normalised: 50.8%
[1]; measured here: cell number at 48 h, Library stock concentration: 123 uM
  nuclei count, normalised: 48.7%
[1]; measured here: cell number at 48 h, Library stock concentration: 370 uM
  nuclei count, normalised: 44.4%
[1]; measured here: cell number at 48 h, Library stock concentration: 1.111 mM
  nuclei count, normalised: 46.2%
[1]; measured here: cell number at 48 h, Library stock concentration: 3.333 mM
  nuclei count, normalised: 45.1%
[1]; [4]
  nuclei count, normalised: 41.5%
[2]; Library stock concentration: 500 nM
  p53-positive nuclei, normalised: -0.105% (inactive)
[2]; Library stock concentration: 1.5 uM
  p53-positive nuclei, normalised: -0.0067% (inactive)
[2]; Library stock concentration: 4.6 uM
  p53-positive nuclei, normalised: 0.019% (inactive)
[2]; Library stock concentration: 13.7 uM
  p53-positive nuclei, normalised: 0.162% (inactive)
[2]; Library stock concentration: 41 uM
  p53-positive nuclei, normalised: 0.839% (inactive)
[2]; Library stock concentration: 123 uM
  p53-positive nuclei, normalised: 0.265% (inactive)
[2]; Library stock concentration: 370 uM
  p53-positive nuclei, normalised: 0.43% (inactive)
[2]; Library stock concentration: 1.111 mM
  p53-positive nuclei, normalised: 0.292% (inactive)
[2]; Library stock concentration: 3.333 mM
  p53-positive nuclei, normalised: 0.443% (inactive)
[2]; [5]
  p53-positive nuclei, normalised: 0.266% (inactive)
[2]; measured here: p53 positive nuclei at 24 h, Library stock concentration: 500 nM
  p53-positive nuclei, normalised: -0.0685%
[2]; measured here: p53 positive nuclei at 24 h, Library stock concentration: 1.5 uM
  p53-positive nuclei, normalised: 0.0513%
[2]; measured here: p53 positive nuclei at 24 h, Library stock concentration: 4.6 uM
  p53-positive nuclei, normalised: 0.0647%
[2]; measured here: p53 positive nuclei at 24 h, Library stock concentration: 13.7 uM
  p53-positive nuclei, normalised: -0.0822%
[2]; measured here: p53 positive nuclei at 24 h, Library stock concentration: 41 uM
  p53-positive nuclei, normalised: 0.108%
[2]; measured here: p53 positive nuclei at 24 h, Library stock concentration: 123 uM
  p53-positive nuclei, normalised: 0.0172%
[2]; measured here: p53 positive nuclei at 24 h, Library stock concentration: 370 uM
  p53-positive nuclei, normalised: -0.0726%
[2]; measured here: p53 positive nuclei at 24 h, Library stock concentration: 1.111 mM
  p53-positive nuclei, normalised: -0.0774%
[2]; measured here: p53 positive nuclei at 24 h, Library stock concentration: 3.333 mM
  p53-positive nuclei, normalised: 0.296%
[2]; [6]
  p53-positive nuclei, normalised: -0.0521%

## CC(C)(C)Nc1nc2cc(Cl)c(Cl)cc2nc1S(C)(=O)=O
[1]; measured here: cell number at 24 h, Library stock concentration: 46 uM
  nuclei count, normalised: 108%
[1]; measured here: cell number at 24 h, Library stock concentration: 278 uM
  nuclei count, normalised: 105%
[1]; measured here: cell number at 24 h, Library stock concentration: 1.67 mM
  nuclei count, normalised: 93.6%
[1]; [3]
  nuclei count, normalised: 44.4%
[1]; measured here: cell number at 48 h, Library stock concentration: 46 uM
  nuclei count, normalised: 118%
[1]; measured here: cell number at 48 h, Library stock concentration: 278 uM
  nuclei count, normalised: 109%
[1]; measured here: cell number at 48 h, Library stock concentration: 1.67 mM
  nuclei count, normalised: 106%
[1]; [4]
  nuclei count, normalised: 50%
[2]; Library stock concentration: 46 uM
  p53-positive nuclei, normalised: -0.222% (inactive)
[2]; Library stock concentration: 278 uM
  p53-positive nuclei, normalised: -0.1% (inactive)
[2]; Library stock concentration: 1.67 mM
  p53-positive nuclei, normalised: -0.239% (inactive)
[2]; [5]
  p53-positive nuclei, normalised: 1.33% (inactive)
[2]; measured here: p53 positive nuclei at 24 h, Library stock concentration: 46 uM
  p53-positive nuclei, normalised: -0.151%
[2]; measured here: p53 positive nuclei at 24 h, Library stock concentration: 278 uM
  p53-positive nuclei, normalised: -0.151%
[2]; measured here: p53 positive nuclei at 24 h, Library stock concentration: 1.67 mM
  p53-positive nuclei, normalised: 0.616%
[2]; [6]
  p53-positive nuclei, normalised: 1.86%

## CC(C)CC1(CO)CCCN(C(=O)c2cccc(C#CC(C)(C)O)c2)C1 (stereo not given)
[1]; [11]
  nuclei count, normalised: 99%
[1]; [12]
  nuclei count, normalised: 100%
[2]; concentration not given here
  p53-positive nuclei, normalised: 0.108% (inactive)
[2]; [13]
  p53-positive nuclei, normalised: 0.27%

## O=C(O)C1=CC(O)C(O)C(O)C1 (stereo not given)
[1]; [7]
  nuclei count, normalised: 109%
[1]; [8]
  nuclei count, normalised: 109%
[2]; [9]
  p53-positive nuclei, normalised: -0.187% (inactive)
[2]; [10]
  p53-positive nuclei, normalised: -0.275%

## O=C(O)c1cc(-c2ccccc2)nc2ccccc12
[1]; [7]
  nuclei count, normalised: 111%
[1]; [8]
  nuclei count, normalised: 106%
[2]; [9]
  p53-positive nuclei, normalised: -0.105% (inactive)
[2]; [10]
  p53-positive nuclei, normalised: -0.282%

## COc1cc2ncc(-c3ccccc3)nc2cc1OC
[1]; [7]
  nuclei count, normalised: 78.5%
[1]; [8]
  nuclei count, normalised: 45.1%
[2]; [9]
  p53-positive nuclei, normalised: 55.2% (active)
[2]; [10]
  p53-positive nuclei, normalised: 3.05%

From PubChem BioAssay AID1508601 (ICCB-Longwood Screening Facility, Harvard Medical School, 2020)
